# Reference: PubChem BioAssay (NCI)
# Values joined by “and” are separate entries in the source; they are usually repeats but may differ in a detail not shown here. Equal entries are not always repeated. The panel holds about 83,000 compounds, 20% with a hit somewhere; the sample as a whole holds those more often.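 Compound tested at a single concentration for 48 hours in 96-well plates; a percent growth value below 10 was scored as active.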 Unmarked numbers belong to inactive results. Active and inactive are the calls of the source.
# System: MDA-MB-468 breast
# Assay: NCI-60 one-dose screen, 48 h (100 = growth as untreated, 0 = no growth, -100 = all killed)
# Details: 10 µM unless noted
row,Structure (SMILES),growth
1,O=[N+]([O-])c1c(S(=O)(=O)O)cc2cc(S(=O)(=O)O)ccc2c1[N+](=O)[O-],111%
2,CCn1cc(C(=O)N/N=C/c2cccc(F)c2)c(=O)c2cc(F)c(N3CCNC(C)C3)c(F)c21 (stereo not given),71.6%
3,O=C1c2ccccc2OC=C(c2ccccc2)N1CCCCNc1ccc(F)cc1,76.3%
4,COc1cc2nc(Cl)nc(Nc3cccc(C4=Nc5c(N)nc(N)nc5NC(c5ccccc5)C4)c3)c2cc1OC (stereo not given),96.5%
5,CCOC(CNCc1cc(C)c2[nH]c3ccccc3c2c1C)OCC,67.6%
6,O=C(NCCN1CCC(O)CC1)c1cc2c(o1)C(=O)c1ccccc1C2=O,-85.8% (active)
7,COc1ccc(S(=O)(=O)Nc2cc(Sc3cccc4cccnc34)c(O)c3ccccc23)cc1,-39.6% (active)
8,NC(=O)NCC1CCCCC1,98%
9,O=C(Nc1ccc(Cl)c([N+](=O)[O-])c1)Nc1nc2ccccc2s1,40.6%
10,CN(C)C1CCN(C(=O)c2ccc(NC(=O)Nc3ccc(-c4nc(N5CCOCC5)c5cccn5n4)cc3)cc2)CC1,-60.1% (active)
11,COc1cc(C(=O)NNC(=O)c2ccccc2C(=O)O)cc(OC)c1OC,48.6%
12,CCOC(=O)c1noc2c1CCc1c-2cn(Cc2ccc(OC)cc2)c1-c1cc(OC)c(OC)c(OC)c1,6.06% (active)
13,CC(=O)OC(C(=O)c1ccccc1)c1ccccc1 (stereo not given),109%
14,Cc1cc(-c2ccccc2)cc(SC#N)[n+]1[O-],34.8%
15,OC[C@H]1OC([S-])[C@H](O)[C@@H](O)[C@@H]1O.[Au+] (stereo not given in full),90.7%
16,O=C(O)CNC1=C(Cl)C(=O)c2ccccc2C1=O,109%
17,N#Cc1ccc(-c2ccc3c(c2)NC(=O)/C3=C\c2ccc[nH]2)cc1,-18.2% (active)
18,COc1ccc(N=Nc2nccs2)c(O)c1,18.6%
19,CC1=N/C(=C\c2cccc(Br)c2)C(=O)O1,107%
20,NC(=S)N/N=C(\c1ccc(Br)cc1)C1CC1,20% and 19%

row,Structure (SMILES),growth
1,O=C(CSc1nccc(=O)[nH]1)Nc1ccc(-c2nc3ccccc3[nH]2)cc1,118%
2,Nc1c(C(=O)Nc2cccc(Cl)c2)sc2ncc(Cl)cc12,95.3%
3,OCCN1CCN(c2cc(-c3cccc(OC(F)(F)F)c3)nc3ccc(N4CCCC4)cc23)CC1,16.6%
4,CCCCCCNC(=O)Oc1ccc(/C(=C(/CC)Cc2ccccc2)c2ccc(OCCCN(C)C)cc2)cc1,89.5%
5,CCCCCCC1(C)NCCO1 (stereo not given),103%
6,COc1ccc2[nH]c(O)c(/C=c3/ccc4c(c3)N=C(c3ccc(F)cc3)N=4)c2c1,76%
7,CCc1c(Nc2ccc(C)cc2)[nH]c(N)nc1=S,97.3%
8,COc1ccc(/C=C(\C#N)c2cc3ccccc3n2C(C)=O)cc1,58.8%
9,Cn1cc([C@@H]2Nc3ccc4[nH]ncc4c3[C@H]3[C@H]4CCC(C4)[C@H]32)c(C(F)(F)F)n1,53.4%
10,CC(C)(C)CC(C)(C)Nc1c(-c2ccc(-c3ccccc3)cc2)nc2cnccn12,109%
11,O=S(=O)(NCCNc1nccc(-c2c(-c3ccc(O)cc3)nc3sccn23)n1)c1cccc2ccccc12,94.6%
12,CCN1CCN(Cc2ccc(-c3cc4c(N[C@H](C)c5ccccc5)ncnc4[nH]3)cc2)CC1,-38.9% (active)
13,CCOC(=O)c1c(C)nc2c(c1N)CC(=O)N2Cc1ccc(F)cc1,91%
14,O=C(N=Nc1c(O)[nH]c2ccccc12)c1cc(-c2ccccc2)on1,109%
15,Nc1c(Br)cc2c(c1Br)Cc1cc([N+](=O)[O-])ccc1-2,-54.8% (active)
16,N#CC1=C(c2ccc(Cl)cc2)Nc2c(c(-c3ccc(Cl)cc3)nn2-c2ccccc2)C12C(=O)Nc1ccc(Cl)cc12 (stereo not given),52.9%
17,Cc1ccc([N+](=O)[O-])c(C)n1,112%
18,CC1OC(n2c3ccccc3c3c4c(c5c6ccccc6[nH]c5c32)C(=O)N(CCN2CCOCC2)C4=O)CC(O)C1O (stereo not given),-10.8% (active)
19,CC(=O)c1ccc(N2C(=O)c3ccc(Oc4ccccc4)cc3C2=O)cc1,105%
20,C#Cc1cccc(Nc2ncnc3ccc(-c4cncc(NS(C)(=O)=O)c4)cc23)c1,-40.3% (active)
